The record followed here is PubChem BioAssay (NCATS).

Each structure is given as a SMILES string. Inconclusive results are not listed. Values without a mark were called inactive. Calls of active or inactive are those of the source. The call rests on the fitted dose curve; in most records, active means well fitted curve in the direction sought with a large enough effect; inconclusive means small, poorly fitted or top-dose-only effect, or another doubt; inactive means no such curve, though single readings can be large; an effect the other way counts as inactive or inconclusive.

For assay [1], the target named is Rap guanine nucleotide exchange factor 3 (Homo sapiens) (UniProt O95398). Briefly: Confirmatory qHTS for agonist of cAMP-regulated guanine nucleotide exchange factor 3 (EPAC1) (AID 1645881). Further: nearly all actives have a fitted effect of over 75% in size. Further: potency means the concentration at half of the fitted maximal effect.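 On activation: EPAC1 catalysed release of BODIPY-GDP from Rap1B seen as fluorescence loss; 100% = effect of cAMP agonist control.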
Sequence of Rap guanine nucleotide exchange factor 3 (Homo sapiens) (O95398 whole entry, looked up): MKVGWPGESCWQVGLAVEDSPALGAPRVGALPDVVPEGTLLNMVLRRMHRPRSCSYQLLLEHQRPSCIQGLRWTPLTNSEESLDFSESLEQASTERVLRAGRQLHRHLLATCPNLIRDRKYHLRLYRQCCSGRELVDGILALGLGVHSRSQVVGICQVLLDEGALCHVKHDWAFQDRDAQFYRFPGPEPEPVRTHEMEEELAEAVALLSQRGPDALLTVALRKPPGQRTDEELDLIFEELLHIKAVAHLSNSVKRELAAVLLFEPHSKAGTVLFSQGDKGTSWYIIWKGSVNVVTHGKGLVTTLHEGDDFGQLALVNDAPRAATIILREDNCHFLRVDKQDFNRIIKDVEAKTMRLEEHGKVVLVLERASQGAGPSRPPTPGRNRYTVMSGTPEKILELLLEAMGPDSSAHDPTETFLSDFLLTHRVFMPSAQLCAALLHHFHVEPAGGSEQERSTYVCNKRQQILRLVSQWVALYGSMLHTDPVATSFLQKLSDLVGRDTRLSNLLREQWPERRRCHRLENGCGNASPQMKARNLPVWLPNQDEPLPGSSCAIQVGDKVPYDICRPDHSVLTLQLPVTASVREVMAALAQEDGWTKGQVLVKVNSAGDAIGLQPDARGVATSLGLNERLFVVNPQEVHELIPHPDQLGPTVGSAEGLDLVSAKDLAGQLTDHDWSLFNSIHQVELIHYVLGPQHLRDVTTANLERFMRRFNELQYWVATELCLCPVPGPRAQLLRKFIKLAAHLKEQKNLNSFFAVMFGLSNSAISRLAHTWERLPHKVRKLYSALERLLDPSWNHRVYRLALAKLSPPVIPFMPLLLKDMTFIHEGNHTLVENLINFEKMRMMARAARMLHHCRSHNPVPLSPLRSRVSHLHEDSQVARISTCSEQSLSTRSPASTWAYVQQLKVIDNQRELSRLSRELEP
In assay [2] the target is Rap guanine nucleotide exchange factor 4 (Homo sapiens) (UniProt Q8WZA2). As to the kind of experiment: Confirmatory qHTS for agonist of cAMP-regulated guanine nucleotide exchange factor 4 (EPAC2) (AID 1645884).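 Further: nucleotide exchange releases bodipy-GDP from Rap1 and this lowers its fluorescence; nearly all actives have a fitted effect of over 65% in size.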 Further: potency means the concentration at half of the fitted maximal effect. On activation: on the % scale 0 is the no-effect control and ±100 the full control effect. For orientation: qHTS replaces the single test concentration by a dilution series.
Sequence of Rap guanine nucleotide exchange factor 4 (Homo sapiens) (Q8WZA2 whole entry, looked up): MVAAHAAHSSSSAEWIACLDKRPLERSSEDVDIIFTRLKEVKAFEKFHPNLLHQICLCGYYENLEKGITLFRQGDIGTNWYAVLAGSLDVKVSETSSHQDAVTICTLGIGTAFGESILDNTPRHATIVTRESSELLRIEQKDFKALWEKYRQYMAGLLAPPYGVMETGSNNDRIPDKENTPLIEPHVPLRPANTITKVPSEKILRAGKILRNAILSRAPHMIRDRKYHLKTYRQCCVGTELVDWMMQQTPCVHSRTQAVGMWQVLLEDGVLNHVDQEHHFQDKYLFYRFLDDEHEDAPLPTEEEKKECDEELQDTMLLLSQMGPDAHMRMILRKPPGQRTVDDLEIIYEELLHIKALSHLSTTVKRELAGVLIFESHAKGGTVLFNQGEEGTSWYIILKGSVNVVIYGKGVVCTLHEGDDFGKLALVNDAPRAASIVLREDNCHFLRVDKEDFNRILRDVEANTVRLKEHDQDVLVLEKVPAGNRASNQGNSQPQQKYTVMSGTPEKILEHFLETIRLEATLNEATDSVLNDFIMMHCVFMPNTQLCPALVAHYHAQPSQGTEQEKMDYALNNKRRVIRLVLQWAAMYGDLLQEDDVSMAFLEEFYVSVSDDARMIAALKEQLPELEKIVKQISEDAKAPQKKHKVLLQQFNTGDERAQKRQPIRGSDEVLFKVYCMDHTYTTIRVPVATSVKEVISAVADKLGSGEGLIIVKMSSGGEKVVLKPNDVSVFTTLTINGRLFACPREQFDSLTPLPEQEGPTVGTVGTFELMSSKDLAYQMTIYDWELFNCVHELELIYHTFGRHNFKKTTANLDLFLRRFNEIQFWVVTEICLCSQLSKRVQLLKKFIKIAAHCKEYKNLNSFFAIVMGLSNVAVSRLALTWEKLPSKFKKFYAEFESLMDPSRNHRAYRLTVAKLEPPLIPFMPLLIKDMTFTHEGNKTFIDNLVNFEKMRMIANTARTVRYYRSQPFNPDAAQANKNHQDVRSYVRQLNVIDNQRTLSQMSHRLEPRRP
For assay [3], the target named is Rap guanine nucleotide exchange factor 3 (Homo sapiens) (UniProt O95398). As to the kind of experiment: Counterscreen qHTS for antagonist of cAMP-regulated guanine nucleotide exchange factor 3 (EPAC1) (AID 1645888).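 Further: fluorescence loss as bound BODIPY-GDP is released from Rap1B; % of control where 0% means no effect.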 The method in brief: (§1)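 Rap1B–BODIPY-GDP (250 nM) with 50 uM GDP; compounds pin-transferred to 9.74 nM–152 uM final (activator) or from 7.32 nM upwards (inhibitor). Fluorescence Ex/Em 480/540 nm read at 5 and 30 min, then after adding cAMP or buffer, at room temperature.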

Assay [4] shares this target. Briefly: Counterscreen qHTS for agonist of cAMP-regulated guanine nucleotide exchange factor 3 (EPAC1) (AID 1645889). Further: nearly all actives have a fitted effect of over 40% in size. Further: potency means the concentration at half of the fitted maximal effect. On activation: % of control where 0% means no effect. The method in brief: as §1

As for `CCCCn1c(N)c(N(CCOC)C(=O)c2ccc(-c3ccc(C(C)=O)cc3)o2)c(=O)[nH]c1=O`, the Potency entry in assay [1], in assay [2] and in assay [3] was “inactive” in each case.
As for `O=C(Nc1ccccc1C(=O)Nc1nnc(C(F)(F)F)s1)c1ccccc1Cl`, the Potency entry in assay [1], in assay [2] and in assay [3] was “inactive” in each case.
Take `CN(C)c1ccc(-c2[nH][nH]c(=O)c2NC(=O)c2ccc3ccccc3n2)cc1`: the Potency entry in assay [1], in assay [2] and in assay [3] was “inactive” each time.
Regarding `N#C/C(=C(/O)c1ccccc1F)c1nc2cc(C(F)(F)F)ccc2s1`, the Potency result in assay [1] was “inactive”. Also, in assay [2], the activation was 1.01% [at 17.1 µM, percent relative to cAMP agonist control]. In addition, in assay [3], the activity change, negative = inhibition is 14.7% [at 30.8 µM].
On to `Nc1ccc(C(=O)N2CCN(S(=O)(=O)c3ccc(Cl)s3)CC2)cc1[N+](=O)[O-]`, for which the Potency entry in assay [1], in assay [2] and in assay [3] was “inactive” each time.
Regarding `Cc1ccc(S(=O)(=O)N2CCN(c3ncnc4sccc34)CC2)cc1C`, the Potency entry in assay [1], in assay [2] and in assay [3] was “inactive” in each case.
For `COc1ccc(OC)c(NC(=O)c2nc(S(=O)(=O)Cc3ccccc3)ncc2Cl)c1`, the Potency entry in assay [1], in assay [2] and in assay [3] was “inactive” each time.
Consider `C=Cc1ccc(CC2(C)C(=O)Nc3ccc(Cl)cc32)cc1` (stereo not given), for which the Potency entry in assay [1] is “inactive”. Besides, the activation in assay [2] was 9.02% [at 17.1 µM, percent relative to cAMP agonist control]. In assay [3], the activity change, negative = inhibition was -14.8% [at 30.8 µM].
Take `Nc1ccc(S(=O)(=O)Nc2nccs2)cc1N=Nc1ccccc1[N+](=O)[O-]`: in assay [1], the Potency result is “inactive”. Moreover, in assay [2], the activation is 0% [at 17.1 µM, percent relative to cAMP agonist control]. Moreover, the activity change, negative = inhibition in assay [3] is -16% [at 30.8 µM].
As to `C/C(=N/NS(=O)(=O)c1ccc(C(C)(C)C)cc1)c1ccc2c(c1)OCO2`, in assay [1], the Potency entry was “inactive”. Besides, the activation in assay [2] is 7.62% [at 17.1 µM, percent relative to cAMP agonist control]. The activity change, negative = inhibition in assay [3] is -17.7% [at 30.8 µM].
As to `CCCCn1nnnc1C(c1cc2ccccc2o1)N1CCN(c2ncccc2C#N)CC1` (stereo not given), in assay [1], the Potency entry is “inactive”. Further, in assay [2], the activation is 8.35% [at 17.1 µM, percent relative to cAMP agonist control]. The activity change, negative = inhibition in assay [3] was -7.87% [at 30.8 µM].
Turning to `C=CC[C@@H](Cc1ccc(F)cc1)C(=O)OC[C@@H]1CCCN1C(=O)[C@@H](CC=C)CC(=O)N(CCO)Cc1ccccc1`, the Potency entry in assay [1], in assay [2], in assay [3] and in assay [4] was “inactive” each time.
For `Cc1cc2c(C)nc(N/N=C/c3ccc(F)cc3)nc2o1`, the Potency entry in assay [1], in assay [2] and in assay [3] was “inactive” in each case.
With `O=c1oc2ccccc2n1Cc1ccccc1Cl`, the Potency result in assay [1], in assay [2], in assay [3] and in assay [4] was “inactive” each time.
In the case of `CCCN(CCC)Cc1cc(=O)oc2cc(OC)ccc12`, the Potency result in assay [1], in assay [2], in assay [3] and in assay [4] was “inactive” in each case.
Turning to `Cc1ccc(C)c(Cn2nc(-c3ccccc3)ccc2=O)c1`, the Potency result in assay [1] was “inactive”. The activation in assay [2] was -4.57% [at 17.1 µM, percent relative to cAMP agonist control]; in assay [4] it was 3.62% [at 30.8 µM]. For the same molecule, the activity change, negative = inhibition in assay [3] was 14.9% [at 30.8 µM].
As for `COc1cc2c(c(OC)c1OC)C(c1ccccc1C)CC(=O)O2` (stereo not given), the Potency entry in assay [1], in assay [2], in assay [3] and in assay [4] was “inactive” in each case.
`Cc1noc(C)c1COc1ccccc1C(=O)N(C)Cc1ccc(C(C)(C)C)cc1`: the Potency entry in assay [1], in assay [2], in assay [3] and in assay [4] was “inactive” in each case.
For `CC(C)=CCc1c(O)cc(O)c2c1OC(c1ccc(O)cc1)CC2=O` (stereo not given), the Potency result in assay [1], in assay [2] and in assay [3] was “inactive” in each case.
Consider `CCN1CCN(c2ccc(S(=O)(=O)N3CCCCC3)cc2NC(=O)c2ccc([N+](=O)[O-])s2)CC1`, for which the Potency entry in assay [1], in assay [2] and in assay [3] was “inactive” in each case.
For `Cc1ccc(/C=N/Nc2cc(C)nc(NCc3ccccc3)n2)cc1`, the Potency entry in assay [1], in assay [2] and in assay [3] was “inactive” each time.
For `O=C(NCCc1ccccc1)c1cccc(NC(=O)c2ccccc2)c1`, the Potency result in assay [1], in assay [2], in assay [3] and in assay [4] was “inactive” throughout.
As to `CCCN(CC(=O)Nc1ccccc1C)C(=O)C1CCN(c2ncnc3sc(C)c(C)c23)CC1`, the Potency entry in assay [1], in assay [2] and in assay [3] was “inactive” throughout.
In the case of `Cc1cc(C)c(Cn2cnc3ccccc32)c(C)c1`, the Potency entry in assay [1], in assay [2] and in assay [3] was “inactive” in each case.
Consider `O=C(O)c1ccc(COc2ccccc2/C=C2\NC(=O)N(Cc3ccc(F)cc3)C2=O)cc1`, for which the Potency entry in assay [1], in assay [2], in assay [3] and in assay [4] was “inactive” each time.
Regarding `COc1cccc(N2CCN(CC(=O)NC(=O)NCc3ccco3)CC2)c1`, the Potency entry in assay [1], in assay [2], in assay [3] and in assay [4] was “inactive” each time.
For the molecule `C=C1CC2C(=O)N(Cc3cc(OC)ccc3OC)C(C(=O)OCC)(C(=O)OCC)C1N2C(=O)OC(C)(C)C` (stereo not given), the Potency entry in assay [1], in assay [2], in assay [3] and in assay [4] was “inactive” throughout.
Take `CCC(C)(C)c1ccc(Oc2ccc(N)cc2)cc1`: the Potency result in assay [1], in assay [2], in assay [3] and in assay [4] was “inactive” in each case.
Turning to `O=C(O)c1[nH]c2ccccc2c1C(c1cccc(O)c1)c1c(C(=O)O)[nH]c2ccccc12`, the Potency result in assay [1], in assay [2], in assay [3] and in assay [4] was “inactive” throughout.
`COc1ccc(-c2ccc(C(=O)NCC3CC3)c3occc23)c(C)c1`: the Potency result in assay [1], in assay [2], in assay [3] and in assay [4] was “inactive” in each case.
Regarding `Cc1cc(C(C)(C)C)cc(C)c1COC(=O)c1cccnc1`, the Potency entry in assay [1], in assay [2], in assay [3] and in assay [4] was “inactive” each time.
In the case of `Cc1cc(Br)c2c(c1)[C@](O)(c1cn(C)c3ccccc13)C(=O)N2C`, in assay [1], the Potency entry is “inactive”. Also, the activation in assay [2] was 1.9% [at 17.1 µM, percent relative to cAMP agonist control]; in assay [4], 24.7% [at 30.8 µM]. The activity change, negative = inhibition in assay [3] is -15.6% [at 30.8 µM].
Take `COc1cccc(/C=C2/NC(=O)N(CC(=O)Nc3ccc(C)cc3)C2=O)c1OCc1cccc(C(=O)O)c1`: the Potency result in assay [1], in assay [2], in assay [3] and in assay [4] was “inactive” throughout.
Take `O=C(Nc1nc(-c2ccc(F)cc2)cs1)C1CCN(C(=O)c2ccc(F)cc2)CC1`: the Potency result in assay [1], in assay [2] and in assay [3] was “inactive” in each case.
For `Cc1nc2c(OCc3ccc(C(F)(F)F)cc3)cccn2c1N(C)Cc1cccs1`, the Potency entry in assay [1], in assay [2] and in assay [3] was “inactive” throughout.
Regarding `Clc1cccc(-c2nc3ccc(Cl)cn3c2Cc2ccsc2)c1`, the Potency result in assay [1], in assay [2] and in assay [3] was “inactive” throughout.
As to `O=C(Nc1nc2ccccc2c(=O)s1)c1ccc(F)cc1Cl`, the Potency result in assay [1], in assay [2], in assay [3] and in assay [4] was “inactive” each time.
Take `CCOC(=O)[C@H](C)N1[C@H](C)[C@H](c2ccccc2)Oc2ccc(Cl)cc2S1(=O)=O`: the Potency result in assay [1] is “inactive”. Further, the activation was 3.08% [at 17.1 µM, percent relative to cAMP agonist control] in assay [2] and 25.5% [at 30.8 µM] in assay [4]. For the same molecule, in assay [3], the activity change, negative = inhibition is 6.25% [at 30.8 µM].
Consider `CC(C)C[C@H]1COCCS(=O)(=O)N1Cc1ccc(Cl)c(Cl)c1`, for which, in assay [1], the Potency result was “inactive”. In addition, the activation in assay [2] was 1.63% [at 17.1 µM, percent relative to cAMP agonist control]. The activity change, negative = inhibition in assay [3] is -4.43% [at 30.8 µM].
For the molecule `FC(F)(F)C1=Nc2cccc3cccc(c23)N1`, the Potency result in assay [1], in assay [2] and in assay [3] was “inactive” throughout.
As for `CCOC(=O)C1=CCN(S(=O)(=O)c2ccccc2C)C1c1ccc(Cl)c(Cl)c1` (stereo not given), the Potency result in assay [1], in assay [2] and in assay [3] was “inactive” each time.
With `CC1=NN(c2nc(-c3ccccc3)cs2)C(=O)C1`, the Potency result in assay [1], in assay [2], in assay [3] and in assay [4] was “inactive” each time.
Take `Cc1ccc2nc(-c3cccc(Br)c3)c(Cc3ccccn3)n2c1`: the Potency entry in assay [1], in assay [2], in assay [3] and in assay [4] was “inactive” each time.
`CCCc1[nH]c2ccc(C#N)cc2c1CCC`: the Potency result in assay [1], in assay [2], in assay [3] and in assay [4] was “inactive” each time.
On to `O=S(=O)(Nc1ccccc1N1CCCC1)c1ccccc1C(F)(F)F`, for which the Potency entry in assay [1], in assay [2], in assay [3] and in assay [4] was “inactive” in each case.
Consider `COC1OC(c2ccccc2)=C(c2cnc(N)nc2)c2ccc(F)cc21` (stereo not given), for which the Potency entry in assay [1] was “inactive”. In addition, the activation is 3.06% [at 17.1 µM, percent relative to cAMP agonist control] in assay [2] and 11.3% [at 30.8 µM] in assay [4]. Also, the activity change, negative = inhibition in assay [3] is -3.58% [at 30.8 µM].
Turning to `CCN1CC=C2C(C#N)=C(N)C(C#N)(C#N)C(CCc3ccccc3)C2C1` (stereo not given), the results for the Potency in assay [1], in assay [2] and in assay [4] were 50.1 µM (active), 50.1 µM (active) and 5.62 µM (active), respectively. Moreover, the Potency entry in assay [3] is “inactive”.
In the case of `CCOC(=O)c1c(C)[nH]c(C(=O)C(C)OC(=O)c2ccc(NC(=O)CC#N)cc2)c1C` (stereo not given), the Potency entry in assay [1], in assay [2], in assay [3] and in assay [4] was “inactive” each time.
Regarding `COc1cc(NC(=O)c2ccccc2NS(=O)(=O)c2ccc(Cl)s2)cc(OC)c1`, the Potency entry in assay [1], in assay [2] and in assay [3] was “inactive” throughout.
Turning to `CCCCC1CC2=C(C(=O)OC(C)(C)O2)C(c2ccc(Cl)cc2)O1` (stereo not given), the Potency result in assay [1], in assay [2] and in assay [3] was “inactive” in each case.
In the case of `COc1cccc(COC(=O)CSCC(=O)Nc2cccc(C)c2)c1OC`, the Potency entry in assay [1], in assay [2] and in assay [3] was “inactive” throughout.
For the molecule `CN(CC(=O)Nc1ccccc1Cl)C(=O)c1ccc(Cl)c(S(=O)(=O)N2CCCCCC2)c1`, the Potency entry in assay [1], in assay [2], in assay [3] and in assay [4] was “inactive” throughout.
Regarding `Cc1cccc(NC(=S)N2CCN(S(=O)(=O)c3cccc(F)c3)CC2)c1`, the Potency result in assay [1], in assay [2], in assay [3] and in assay [4] was “inactive” each time.
Regarding `CCC(=C(c1ccc(OC)cc1)c1ccc(OC)cc1)c1cn(CC(O)CN(CCO)CCO)c2ccccc12` (stereo not given), the Potency entry in assay [1], in assay [2], in assay [3] and in assay [4] was “inactive” throughout.
